Our source for the growth values is PubChem BioAssay (NCI).

Each structure is given as a SMILES string. Compounds without any hit were thinned out: in the full panel of roughly 83,000, 20% have a hit.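 Step 1: grow cells in 96-well plates. Step 2: add test compound at a single concentration. Step 3: incubate 48 h. Step 4: record percent growth.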 A number with no mark means an inactive call. Calls of active or inactive are those of the source. Rule for the calls: active = growth percent below 10; inactive = the rest.

Test systems include NCI-H23 lung; NCI-H226 lung; NCI-H322M lung; HOP-62 NSCLC; NCI-H460 lung; HOP-92 NSCLC; NCI-H522 lung; A549/ATCC NSCLC; 786-0 renal; COLO 205 colon.
Holding throughout (test): NCI-60 one-dose screen, 48 h (100 = growth as untreated, 0 = no growth, -100 = all killed)
What all share (details): 10 µM unless noted

Regarding `Cn1cc(-c2cc(N)n3nc(-c4c[nH]c5ccc(Cl)cc45)cc3n2)c2cc(Br)cnc21`, the growth with NCI-H23 lung was -58.6% (active); in the assay on NCI-H226 lung, -12.5% (active); in the assay with NCI-H322M lung, 32.3%; in the assay on HOP-62 NSCLC, -22.4% (active); in the assay on NCI-H460 lung it was -58% (active); in the assay with HOP-92 NSCLC, -76.8% (active). Moreover, the growth with NCI-H522 lung is -71% (active); with A549/ATCC NSCLC, -64.9% (active); in the assay on 786-0 renal it was -93.7% (active); in the assay with COLO 205 colon, -91.6% (active).
Consider `O=C(N/N=C/c1ccc(Cl)cc1)c1ccc(OCc2nc3ccc(Cl)cc3[nH]2)cc1`, for which the growth with NCI-H23 lung is 4.91% (active); in the assay on NCI-H226 lung it was 77.4%; with NCI-H322M lung it was 71.3%; in the assay on HOP-62 NSCLC, -41.6% (active); in the assay on NCI-H460 lung, -82.3% (active); with HOP-92 NSCLC it was 19.6%. Moreover, the growth was 7.51% (active) in the assay on NCI-H522 lung, -60.1% (active) in the assay on A549/ATCC NSCLC, -63.1% (active) in the assay with 786-0 renal and 4.04% (active) with COLO 205 colon.
With `COc1ccc(NC(=O)CSc2nnc(-c3ccc(-c4nc5ccc(Cl)cc5[nH]4)cc3)o2)cc1`, the growth is -15.7% (active) with NCI-H23 lung; -18.8% (active) in the assay on NCI-H226 lung; 35% in the assay on NCI-H322M lung; -25.4% (active) with HOP-62 NSCLC; -17.2% (active) in the assay with NCI-H460 lung; 4.79% (active) in the assay with HOP-92 NSCLC. In addition, the growth was 6.93% (active) in the assay on NCI-H522 lung, 1.75% (active) with A549/ATCC NSCLC, -64.4% (active) in the assay on 786-0 renal and 69.4% in the assay on COLO 205 colon.
As for `CCOC(=O)c1ccc(NC(=S)NC(=O)c2cccc(NC(=O)c3ccc(C)cc3)c2)cc1`, the growth in the assay on NCI-H23 lung was 66.8%; in the assay on NCI-H226 lung it was 32.2%; in the assay with NCI-H322M lung, 74.7%; in the assay on HOP-62 NSCLC, 40.4%; in the assay with NCI-H460 lung, 75.9%; in the assay on HOP-92 NSCLC, 36.4%. For the same compound, the growth in the assay on NCI-H522 lung was 50.6%; in the assay with A549/ATCC NSCLC, 48.2%; in the assay on 786-0 renal, 81.2%; with COLO 205 colon, 77.9%.
Take `Cc1ccc2nc(NC(=O)Nc3cccc(Cl)c3)sc2c1`: the growth in the assay with NCI-H23 lung was 93.8%; in the assay with NCI-H226 lung, 96.4%; with NCI-H322M lung, 93.7%; with HOP-62 NSCLC, 111%; with NCI-H460 lung it was 99.1%; in the assay on HOP-92 NSCLC it was 119%. Besides, the growth in the assay on NCI-H522 lung was 94%; in the assay on A549/ATCC NSCLC, 106%; with 786-0 renal it was 107%; in the assay with COLO 205 colon it was 117%.
`Cc1ccc(C(=O)C[n+]2cccc3c4ccccc4ccc32)cc1`: the growth is 27.4% in the assay on NCI-H23 lung; 36.3% in the assay on NCI-H226 lung; 43.3% in the assay with NCI-H322M lung; 36.1% in the assay on HOP-62 NSCLC; 4.31% (active) in the assay with NCI-H460 lung; -8.04% (active) with HOP-92 NSCLC. The growth is 22.1% with NCI-H522 lung, 23.8% with A549/ATCC NSCLC, 34.4% in the assay on 786-0 renal and 5.75% (active) with COLO 205 colon.
Take `O=C(NC(=S)N1CCN(c2ncnc3c2cnn3-c2ccccc2)CC1)c1ccc(Br)cc1`: the growth was 64.4% in the assay on NCI-H23 lung; 60.6% in the assay with NCI-H226 lung; 75.4% in the assay on NCI-H322M lung; 37.4% in the assay with HOP-62 NSCLC; 69.2% with NCI-H460 lung; 47.2% in the assay with HOP-92 NSCLC. Moreover, the growth in the assay with NCI-H522 lung was 60.9%; in the assay with A549/ATCC NSCLC, 80.6%; with 786-0 renal, 72%; in the assay on COLO 205 colon, 98.7%.
`Cc1ccc(Cl)cc1NC(=O)N/C(N)=N/c1nc2ccccc2s1`: the growth with NCI-H23 lung was -9.8% (active); in the assay with NCI-H226 lung, 0.832% (active); in the assay with NCI-H322M lung, 18.6%; in the assay with HOP-62 NSCLC it was -11.7% (active); with NCI-H460 lung, -8.76% (active); in the assay on HOP-92 NSCLC, -23% (active). Also, the growth in the assay with NCI-H522 lung was -61.9% (active); in the assay on A549/ATCC NSCLC it was -36.9% (active); with 786-0 renal it was -2.48% (active); in the assay on COLO 205 colon, -91.1% (active).
Regarding `CCOc1ccccc1[C@H]1C(C(=O)c2ccc(Cl)cc2)C2(N[C@@H]1c1ccccc1)C(=O)Nc1ccccc12` (stereo not given in full), the growth in the assay with NCI-H23 lung was 4.22% (active); with NCI-H226 lung, -18.4% (active); with NCI-H322M lung, 36.1%; in the assay with HOP-62 NSCLC it was 32.9%; in the assay on NCI-H460 lung, -36.3% (active); in the assay with HOP-92 NSCLC, -22.4% (active). Besides, the growth was -3.52% (active) with NCI-H522 lung, 57.4% in the assay on A549/ATCC NSCLC, -16.4% (active) with 786-0 renal and -81.5% (active) in the assay with COLO 205 colon.
As for `O=C(NNC(=O)c1ccc(OCc2nc3ccc(Cl)cc3[nH]2)cc1)Nc1ccc(Cl)c(C(F)(F)F)c1`, the growth in the assay on NCI-H23 lung is 35.9%; in the assay with NCI-H226 lung it was 64.1%; in the assay on NCI-H322M lung, 43.6%; in the assay on HOP-62 NSCLC, 68.4%; in the assay with NCI-H460 lung, 38.1%; in the assay with HOP-92 NSCLC, -1.57% (active). Also, the growth in the assay on NCI-H522 lung is 49%; in the assay with A549/ATCC NSCLC, 57.1%; in the assay on 786-0 renal, 70.1%; with COLO 205 colon, 85.6%.
Take `COc1ccc2[nH]cc(-c3cc4nc(-c5cn(C)c6ncc(Br)cc56)cc(N)n4n3)c2c1`: the growth in the assay on NCI-H23 lung is -76.7% (active); in the assay on NCI-H226 lung, -31.6% (active); with NCI-H322M lung it was -47.5% (active); with HOP-62 NSCLC, -50.2% (active); in the assay on NCI-H460 lung, -51.3% (active); in the assay on HOP-92 NSCLC, -79.2% (active). In addition, the growth in the assay on NCI-H522 lung is -64.9% (active); in the assay with A549/ATCC NSCLC it was -69.8% (active); in the assay with 786-0 renal, -95% (active); in the assay with COLO 205 colon, -75.5% (active).
Consider `O=C1Nc2ccc(F)cc2/C1=C/C(=O)c1cc2ccccc2oc1=O`, for which the growth with NCI-H23 lung is 96.1%; in the assay with NCI-H226 lung, 86%; with NCI-H322M lung, 104%; in the assay with HOP-62 NSCLC, 97.3%; with NCI-H460 lung, 104%; with HOP-92 NSCLC it was 94.7%. The growth with NCI-H522 lung was -7.22% (active); with A549/ATCC NSCLC it was 108%; in the assay on 786-0 renal it was 112%; in the assay with COLO 205 colon, 105%.
Regarding `O=C(CSc1nc2ccccc2c(=O)[nH]1)NNC(=O)c1ccccc1Cl`, the growth in the assay on NCI-H23 lung was 104%; with NCI-H226 lung, 111%; in the assay with NCI-H322M lung it was 116%; in the assay on HOP-62 NSCLC, 115%; with NCI-H460 lung it was 106%; in the assay with HOP-92 NSCLC it was 100%. In addition, the growth in the assay on NCI-H522 lung was 104%; in the assay with A549/ATCC NSCLC, 92.3%; in the assay on 786-0 renal, 97.1%; in the assay on COLO 205 colon, 124%.
